# MITF act – activators of MITF-driven TRPM1 promoter activity in SK-MEL-5 cells | SK-MEL-5 TRPM1-promoter luciferase, 24 h; % of positive control, neutral wells = 0 | activation, % at 12.5 µM | hit rate 0.75% among 300,000 | AID 588334;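 active means mean activation of at least 80% with every replicate also reaching 80%; inconclusive means mean reaches 80% but some replicate falls short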;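 further: 0% = neutral control wells and 100% = parthenolide positive control wells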
# esBAF inh – blocks esBAF chromatin remodeling in mouse ES cells. Bmi1-luciferase knock-in reporter, 24 h; 100% = twice the neutral-well signal. reporter increase, % at 12.5 µM. hit rate 2% among 350,000; in the data active means activation above about 40%; inconclusive means no clear call, values can overlap the other calls;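 further: 0% = median of the plate's neutral control wells and 100% = double that signal; a rise in the Bmi1 reporter signal indicates esBAF inhibition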
# PAX8 reporter – PAX8 transcriptional activity inhibition; RMG-I TPO-luciferase reporter, SteadyGlo, 24 h; inhibition, % at 12.6 µM; hit rate 1.2% among 360,000; AID 652154;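 active means mean replicate inhibition at least 60% with every replicate also reaching 60%; inconclusive means only one of the two criteria is met; inactive means mean below 60% and not all replicates reaching 60%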;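 further: luciferase light reporting Pax8 driven TPO promoter activity; plate controls were median of neutral control wells for no effect and mitoxantrone controls for full effect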
# Wnt act – activates Wnt/beta-catenin signaling in a reporter cell assay; activator, plate reader; activation, % at 9.35 µM; hit rate 1.2% among 300,000; AID 743398; in the data active means activation above about 30%, passing the limit was not always enough; inconclusive means no clear call, values can overlap the other calls;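 further: 0% = neutral control wells and 100% = positive control wells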
# TRPM1 prom inh – reduces MITF-dependent TRPM1 promoter luciferase signal; hit rate 0.83% among 330,000; SK-MEL-5 TRPM1 promoter luciferase, 24 h; inhibition, % at 12.5 µM;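 active means mean inhibition across replicates of 60% or more, whatever share of single replicates reaches that level; inconclusive means some that reach 60%, reason not given; inactive means mean inhibition across replicates below 60%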
# EWS-Fli block – inhibitors of EWS/Fli oncoprotein transcriptional activity; inhibition, % at 12.6 µM; A673 NR0B1-luciferase reporter, viability-normalised; AID 651661; hit rate 0.67% among 350,000;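 active means mean inhibition of at least 50% after viability correction, with every replicate also passing that limit; inconclusive means mean reaches 50% but only one of two replicates passes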;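 further: firefly luciferase signal divided by Alamar Blue viability fluorescence both relative to DMSO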
# Active calls of the source: *; ? = inconclusive; . = no result shown. Hits are enriched below; roughly 4% of the tested compounds scored in any of these assays.
SMILES,MITF act,esBAF inh,PAX8 reporter,Wnt act,TRPM1 prom inh,EWS-Fli block
O=C(CCl)N(c1ccc(Cl)cc1)c1c[nH]c2ccccc12,.,9,.,.,84*,.
N#C[C@H]1[C@H](c2ccc(C#CC3CCCC3)cc2)[C@H](CO)N1C(=O)Nc1ccc(F)cc1,.,3,55,.,.,27
O=C1C(C=Nc2ccccc2)=C(O)c2ccccc21,29,56*,-78,12,-27,.
Cc1ccc2cc(C#N)c(SCC(=O)N3CCCC3)nc2c1,67,9,-48,33*,-65,-23
C[C@H]1CN([C@@H](C)CO)C(=O)c2cccc(NS(=O)(=O)c3cccs3)c2O[C@@H]1CN(C)Cc1ccncc1,.,3,.,.,.,-6
Cc1noc(C)c1S(=O)(=O)Nc1ccc2c(c1)CC(=O)N([C@@H](C)CO)C[C@H](C)[C@@H](CN(C)Cc1ccc(C(=O)Nc3ccccc3N)cc1)O2,.,.,-31,.,.,4
O=C1C(=O)N(CCN2CCOCC2)C(c2ccccn2)/C1=C(/O)c1ccc(F)cc1 (stereo not drawn),-3,.,-13,1,4,.
COc1ccccc1C1=NOC(COc2ccc3c(C)cc(=O)oc3c2)C1 (stereo not drawn),.,.,16,-2,12,53*
Cc1cc(C)c(-c2csc(NC(=O)C3=COCCO3)n2)cc1C,71,.,-91,17,-69,-32
CCC1CCCCN1S(=O)(=O)c1ccc(NC(=O)C2CC(=O)N(C(C)(C)C)C2)cc1 (stereo not drawn),48,30,-103,33*,-45,-65
Cc1cc(C)n(CC(=O)NC2CCCc3c2cnn3-c2ccc(C)c(C)c2)n1 (stereo not drawn),29,59*,-73,9,-33,.
C[C@H](CO)N1C[C@H](C)[C@H](CN(C)S(=O)(=O)c2cccs2)OCCCC[C@H](C)Oc2ccc(NC(=O)Nc3cccc4ccccc34)cc2C1=O,.,2,14,.,.,2
CO[C@@H]1CN(C)C(=O)c2cc(NC(=O)c3cccc(F)c3)ccc2OC[C@@H](C)N(C(C)=O)C[C@@H]1C,.,-8,.,.,.,-2
O=C(N/N=C/c1ccc[nH]1)c1sc2ccccc2c1Cl,6,55*,.,1,-2,.
Cc1ccc(N/C=C(/C#N)c2ccsc2)cc1C,47,62*,.,.,-43,.
O=C(NCCOc1ccccc1F)c1ccc2c(=O)n3c(nc2c1)CCC3,44,6,-103,46*,-44,-34
CC1(C)CC(NC(=S)Nc2ccc(S(N)(=O)=O)cc2)CC(C)(C)N1,5,1,-15,9,-6,-13
C[C@@H]1CN([C@@H](C)CO)C(=O)Cc2cc(NC(=O)CCC(F)(F)F)ccc2O[C@H]1CN(C)Cc1ccc(-c2ccccc2)cc1,.,1,100*,.,.,33
COc1ccccc1-c1cc(C(F)(F)F)nc(S(=O)(=O)CCCC(=O)Nc2cc(C)on2)n1,-96,8,.,.,96*,.
CCC(=O)N(C)C[C@@H]1Oc2ncc(C#CC(C)(C)O)cc2C(=O)N([C@@H](C)CO)C[C@H]1C,.,4,.,.,.,-3
Cc1ccc2nc(NC(=O)/C=C/c3ccc4c(c3)OCO4)sc2c1,-5,.,5,-1,2,.
O=C(Nc1ccc(S(=O)(=O)N2CCCCCC2)cc1)c1[nH]ncc1[N+](=O)[O-],-69,19,16,20,70*,.
Nc1c(C(=O)N2CCCC2)sc2nc(-c3ccccc3)ccc12,103*,69*,-155,49*,-106,-90
C[C@@H]1CN([C@@H](C)CO)C(=O)Cc2cc(NC(=O)Nc3ccc(C(F)(F)F)cc3)ccc2O[C@@H]1CN(C)S(=O)(=O)c1ccc(Cl)cc1,-43,1,96*,-20,47,18
COc1cccc(CN2CC3(CCN(C)CC3)c3c(n(C)c4cc(OC)ccc34)[C@@H]2CO)c1,.,.,.,.,.,-4
SMILES,MITF act,esBAF inh,PAX8 reporter,Wnt act,TRPM1 prom inh,EWS-Fli block
Cc1ccc(-c2cc(N)n(-c3ccc(F)cc3)n2)cc1,100*,.,-161,9,-95,-79
CC(C)(C)c1cc(-c2n[nH]c(=S)n2-c2ccccc2F)n[nH]1,.,7,12,34*,-22,-14
O=C(Nc1nccs1)c1ccccc1[N+](=O)[O-],3,.,63*,-2,-6,-4
COc1ccccc1C(=O)OCC(=O)c1cccc([N+](=O)[O-])c1,10,.,5,-3,-6,-9
CCCCN1C(=O)/C(=C2\SC(N3CCCCC3)=NC2=O)c2ccccc21,107*,51*,-250,20,-106,.
CC(=O)Nc1ccc2c(c1)C(=O)N(C)[C@H]1CC[C@@H](CC(=O)NCc3ccccc3)O[C@@H]1CO2,.,-2,1,.,.,11
O=C(Nc1cc(Br)ccc1O)c1cc(-c2ccc3c(c2)OCO3)on1,45,46*,-143,7,-39,-47
O=C(/C=C/c1cccc([N+](=O)[O-])c1)NCCSCc1ccc(Cl)cc1,9,.,2,-3,-2,58*
COCC(=O)N1CC2(C1)CN(C(=O)CN1CCOCC1)[C@@H](CO)c1c2c2ccc(OC)cc2n1C,.,.,.,.,.,-5
Cc1ccc(C)c(OCc2nnc(N)s2)c1,-11,.,.,.,10,.
O=C(/C=C/c1ccc([N+](=O)[O-])s1)N1CCCCC1,-88,.,37,0,89*,13
CCOc1ccc(NC(=O)c2ccc(F)cc2F)cc1,93*,24,-255,41*,-92,-157
O=C(COC(=O)c1ccco1)c1ccc(Cl)cc1,19,12,-9,1,-21,-7
CN(C)C(=O)[C@H]1[C@H](CO)[C@H]2Cn3c(cccc3=O)[C@H]2N1C(=O)C1CCCCC1,.,4,.,.,.,8
O=C(Nc1nccs1)c1sc2ccccc2c1Cl,-2,.,.,.,2,.
CN(C)C(=O)c1cccc(-c2ccc([C@@H]3[C@@H](C#N)N(C(=O)C4CCCC4)[C@@H]3CO)cc2)c1,.,.,.,.,.,-3
C[C@@H]1CN([C@@H](C)CO)C(=O)c2cccc(NC(=O)Nc3ccc(F)cc3)c2O[C@H]1CN(C)S(=O)(=O)c1ccc(Cl)cc1,.,-5,-13,.,.,-3
C#CC(=O)N(c1ccc(OC)cc1OC)C(C(=O)NC1CCCC1)c1cccs1 (stereo not drawn),-101,49,93*,-10,101*,61*
O=C(C[C@@H]1C[C@H]2c3cc(NC(=O)Nc4ccc(C(F)(F)F)cc4)ccc3O[C@H]2[C@H](CO)O1)NCc1ccc2c(c1)OCO2,.,-6,52,.,.,4
CC[N+](CC)(CC)CC(=O)Nc1ccc(SC(F)F)cc1,-7,-2,10,-1,8,9
CN(C)c1nc(N)c([N+](=O)[O-])c(NCc2ccccc2)n1,2,.,68*,-2,-5,-5
Cc1cccc(C(=O)N[C@H](C(=O)Nc2nnc(C3CC3)s2)C(C)C)c1,14,1,16,.,-15,.
O=C(Nc1ccccc1)c1cn2ccccc2n1,-2,.,-17,17,2,30

# Bioassay records from PubChem BioAssay.
